From PubChem BioAssay (EPA / NIEHS)
A structure can be active in one record and inactive in another. Activity calls are given as the source filed them. How the source made its calls: active means hit-call score of the fitted dose curve at least 0.9, where 1 is the maximum; inactive means score below 0.9.

What was measured:
[1] = read-out: Plasminogen activator inhibitor-1 (PAI1), SERPINE1 (gene 5054); assay: BSK_MyoF_PAI1: BioMAP Diversity Plus: MyoF Assay for Plasminogen activator inhibitor-1 (PAI1) Biomarker Activity (AID 2284256); conditions: primary human lung fibroblasts
Summary of the method: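 Primary human lung fibroblasts are dosed and incubated 24 h. PAI-1 is then measured by ELISA, while parallel cultures undergo SRB staining for overt cytotoxicity. Increases over DMSO define activity.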

[2] = read-out: Interleukin-8 (IL8), CXCL8 (gene 3576); assay: BSK_MyoF_IL8: BioMAP Diversity Plus: MyoF Assay for Interleukin-8 (IL8) Biomarker Activity (AID 2284261); conditions: primary human lung fibroblasts
Summary of the method: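 IL-8 levels were measured by ELISA in human lung fibroblasts harvested 24 h after compound addition. Responses were analysed as gain of signal over the DMSO baseline.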

Decorin, DCN (gene 1634) = assay: BSK_MyoF_Decorin: BioMAP Diversity Plus: MyoF Assay for Decorin Biomarker Activity (AID 2284265); conditions: primary human lung fibroblasts
Summary of the method: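 Compound is added to lung fibroblast cultures; cells incubate 24 h; decorin is then measured by ELISA; the response is analysed upward against DMSO controls.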

[3] = read-out: Matrix Metallopeptidase 1 (MMP1), MMP1 (gene 4312); assay: BSK_MyoF_MMP1: BioMAP Diversity Plus: MyoF Assay for Matrix Metallopeptidase 1 (MMP1) Biomarker Activity (AID 2284268); conditions: primary human lung fibroblasts
Summary of the method: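 Lung fibroblast cultures were dosed with test chemicals and, after 24 h, MMP1 levels were measured by ELISA; responses were referenced to DMSO and analysed for increases.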

[4] = read-out: TIMP metallopeptidase inhibitor 1 (TIMP1), TIMP1 (gene 7076); assay: BSK_MyoF_TIMP1: BioMAP Diversity Plus: MyoF Assay for TIMP metallopeptidase inhibitor 1 (TIMP1) Biomarker Activity (AID 2284269); conditions: primary human lung fibroblasts
Summary of the method: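 Primary human lung fibroblasts, MyoF multiplex system; chemical exposure 24 h; TIMP-1 by ELISA; positive fitting direction vs DMSO control.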

[5] = read-out: Plasminogen activator inhibitor-1 (PAI1), SERPINE1 (gene 5054); assay: BSK_KF3CT_PAI1: BioMAP Diversity Plus: KF3CT Assay for Plasminogen activator inhibitor-1 (PAI1) Biomarker Activity (AID 2284252); conditions: primary human keratinocytes with fibroblasts
Summary of the method: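 PAI-1 levels quantified by ELISA after 24 h compound exposure of primary human skin keratinocytes co-cultured with fibroblasts. Activity is the gain relative to DMSO; cytotoxicity tracked in parallel cultures via SRB staining.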

[6] = read-out: Interleukin-8 (IL8), CXCL8 (gene 3576); assay: BSK_KF3CT_IL8: BioMAP Diversity Plus: KF3CT Assay for Interleukin-8 (IL8) Biomarker Activity (AID 2284254); conditions: primary human keratinocytes with fibroblasts
Summary of the method: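 Chemicals were added to co-cultured human keratinocytes and foreskin fibroblasts, incubated 24 h, then IL-8 was quantified by ELISA. Cytotoxicity was tracked by sulforhodamine B total-protein staining in parallel cultures.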

[7] = read-out: Macrophage Inflammatory Protein-1 Alpha (MIP1a), CCL3 (gene 6348); assay: BSK_IMphg_MIP1a: BioMAP Diversity Plus: IMphg Assay for Macrophage Inflammatory Protein-1 Alpha (MIP1a) Biomarker Activity (AID 2284255); conditions: primary human endothelial cells with macrophages
Summary of the method: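 MIP-1a protein levels were quantified by ELISA after 24 h treatment of human endothelial cell–macrophage co-cultures, compared with DMSO. Parallel cultures were fixed with TCA and stained with 0.1% SRB to gauge overt cytotoxicity.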

CD69, CD69 (gene 969) = assay: BSK_IMphg_CD69: BioMAP Diversity Plus: IMphg Assay for CD69 Biomarker Activity (AID 2284257); conditions: primary human endothelial cells with macrophages
Summary of the method: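 Readout is ELISA for CD69 in primary human venular endothelial cell/macrophage co-culture, taken at 24 h post-dosing. SRB staining of parallel cultures gauged overt cytotoxicity; signal increase versus DMSO defined activity.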

[8] = read-out: Eotaxin 3, CCL26 (gene 10344); assay: BSK_BF4T_Eotaxin3: BioMAP Diversity Plus: BF4T Assay for Eotaxin 3 Biomarker Activity (AID 2284258); conditions: primary human bronchial epithelial cells with fibroblasts
Summary of the method: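 ELISA measurement of Eotaxin-3 after 24 h chemical exposure in a bronchial epithelial/dermal fibroblast co-culture, with DMSO as baseline. Parallel SRB staining (0.1% SRB after 10% TCA fixation, 560 nm) flagged overt cytotoxicity.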

[9] = read-out: Monocyte Chemoattractant Protein-1 (MCP1), CCL2 (gene 6347); assay: BSK_BF4T_MCP1: BioMAP Diversity Plus: BF4T Assay for Monocyte Chemoattractant Protein-1 (MCP1) Biomarker Activity (AID 2284259); conditions: primary human bronchial epithelial cells with fibroblasts
Summary of the method: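 MCP-1 ELISA readout taken 24 h after dosing in the BF4T system (bronchial epithelial cells plus dermal fibroblasts). Parallel SRB total-protein staining flagged cytotoxicity; DMSO served as baseline, positive fitting direction.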

[10] = read-out: Intercellular Adhesion Molecule 1 (ICAM1), ICAM1 (gene 3383); assay: BSK_BF4T_ICAM1: BioMAP Diversity Plus: BF4T Assay for Intercellular Adhesion Molecule 1 (ICAM1) Biomarker Activity (AID 2284260); conditions: primary human bronchial epithelial cells with fibroblasts
Summary of the method: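 ICAM-1 levels measured by ELISA after 24 h chemical treatment of bronchial epithelial cell/dermal fibroblast co-cultures, read against DMSO baseline. Overt cytotoxicity checked in parallel cultures by sulforhodamine B staining.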

CD90, THY1 (gene 7070) = assay: BSK_BF4T_CD90: BioMAP Diversity Plus: BF4T Assay for CD90 Biomarker Activity (AID 2284262); conditions: primary human bronchial epithelial cells with fibroblasts
Summary of the method: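 CD90 levels by ELISA after 24 h treatment of human bronchial epithelial cell/dermal fibroblast cultures, analysed versus DMSO. Overt cytotoxicity checked in parallel cultures by sulforhodamine B staining.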

[11] = read-out: Interleukin-1 alpha (IL1a), IL1A (gene 3552); assay: BSK_BF4T_IL1a: BioMAP Diversity Plus: BF4T Assay for Interleukin-1 alpha (IL1a) Biomarker Activity (AID 2284264); conditions: primary human bronchial epithelial cells with fibroblasts
Summary of the method: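 ELISA read-out of IL-1α from bronchial epithelial cell/dermal fibroblast co-cultures 24 h after compound addition. Increases scored against DMSO negative control. Cytotoxicity monitored by sulforhodamine B staining of parallel cultures.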

KRT18 (gene 3875) = assay: BSK_BF4T_Keratin818: BioMAP Diversity Plus: BF4T Assay for Keratin 818 Biomarker Activity (AID 2284266); conditions: primary human bronchial epithelial cells with fibroblasts
Summary of the method: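 Keratin 8/18 levels quantified by ELISA after 24 h chemical treatment of bronchial epithelial cell/dermal fibroblast co-cultures, fitted in positive direction relative to DMSO. Parallel SRB staining tracks overt cytotoxicity.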

[12] = BSK_MyoF_SRB: Viability Assessment in the BioMAP Diversity Plus: MyoF Assay (AID 2284267); conditions: primary human lung fibroblasts;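 further: total protein by SRB absorbance in parallel cultures as cytotoxicity measure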
Summary of the method: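 Cytotoxicity read-out: after 10% TCA fixation, parallel human lung fibroblast cultures were stained with 0.1% SRB at 24 h post-dosing and read at 560 nm; DMSO served as baseline.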

[13] = read-out: Matrix Metallopeptidase 1 (MMP1), MMP1 (gene 4312); assay: BSK_BF4T_MMP1: BioMAP Diversity Plus: BF4T Assay for Matrix Metallopeptidase 1 (MMP1) Biomarker Activity (AID 2284270); conditions: primary human bronchial epithelial cells with fibroblasts
Summary of the method: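 MMP-1 quantified by ELISA in primary human bronchial epithelial/dermal fibroblast co-cultures, 24 hours post-dosing, with DMSO as baseline; parallel sulforhodamine B staining (560 nm) tracks overt cytotoxicity.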

[14] = read-out: Interleukin-8 (IL8), CXCL8 (gene 3576); assay: BSK_BF4T_IL8: BioMAP Diversity Plus: BF4T Assay for Interleukin-8 (IL8) Biomarker Activity (AID 2284263); conditions: primary human bronchial epithelial cells with fibroblasts
Summary of the method: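 Human bronchial epithelial cells with dermal fibroblasts co-culture; IL-8 measured by ELISA 24 hours after dosing, fitted vs DMSO. Cytotoxicity tracked in parallel cultures by SRB total-protein staining.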

Measured: AC50

CCCCCCCCCCCCCCCC[N+](C)(C)Cc1ccccc1
active: [1] 2.47 µM | [2] 5.84 µM | Decorin, DCN (gene 1634) 9.35 µM | [3] 2.7 µM | [4] 8.14 µM

O=C(O)C=C(C(F)(F)F)C(F)(F)F
inactive: [5] | [6] | [7] | [1] | CD69, CD69 (gene 969) | [8] | [9] | [10] | [2] | CD90, THY1 (gene 7070) | [11] | Decorin, DCN (gene 1634) | KRT18 (gene 3875) | [3] | [4]
active: [8] 10.8 µM

O[Si](c1ccccc1)(c1ccccc1)c1ccccc1
active: [1] 20 µM | [2] 8.82 µM | [3] 13.9 µM
inactive: Decorin, DCN (gene 1634) | [4]

CCCCCCCCC(F)(F)C(F)(F)C(F)(F)C(F)(F)C(F)(F)C(F)(F)F
not listed: [12] | [13] | [14]
inactive: all other assays above

O=C(O)C(F)(F)C(F)(F)F
active: [9] 48 µM
inactive: [5] | [6] | [7] | [1] | CD69, CD69 (gene 969) | [8] | [9] | [10] | [2] | CD90, THY1 (gene 7070) | [11] | Decorin, DCN (gene 1634) | KRT18 (gene 3875) | [12] | [3] | [4] | [13]

O=S(=O)(OCCOC(F)(F)F)C(F)(F)F
not listed: [13]
inactive: all other assays above

O=C(O)C(F)(F)C(F)(F)C(F)(F)C(F)(F)C(F)(F)C(F)(F)C(F)(F)C(F)(F)C(F)(F)C(F)(F)C(F)(F)C(F)(F)C(F)(F)F
inactive: all assays above

CC(CCl)OP(=O)(OC(C)CCl)OC(C)CCl (centres undefined)
inactive: [1] | [2] | Decorin, DCN (gene 1634) | [3] | [4]
